Test results reported in PubChem BioAssay.
Calls of active or inactive are those of the source.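 The calls were made as follows, unless noted: active = inhibition above 50%; inactive = the rest.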

assay: antimalarial activity against Dd2 strain (AID 2302;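 active = growth inhibition above 50% at the single 2 µM test dose, taken to imply half-maximal potency below 2 µM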;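 also: 0% = DMSO untreated growth and 100% = chloroquine plus artemisinin killed control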); conditions: P. falciparum Dd2 in RBCs, LDH growth readout, 72 h; at 2 µM; stronger effect = higher value

Row | SMILES | growth inhibition
1 | COc1ccccc1-c1nc2nc(N)nc(N)c2nc1-c1ccccc1OC | 1% (inactive)
2 | CCC(=O)c1ccc(-c2ccc(=O)n(CC(=O)N(CCN(CC)CC)Cc3ccc(-c4ccc(C(F)(F)F)cc4)cc3)n2)cc1 | 67% (active)
3 | CC(=O)Nc1ccc(C2NC(=O)NC(c3ccccc3)=C2c2nc3ccccc3s2)cc1 (stereo unspecified) | 96% (active)
4 | Cc1cccc2[nH]c(-c3ccc(-c4cccc(CNCCCNS(C)(=O)=O)c4)cc3)nc12 | 5% (inactive)
5 | Cc1cccc2[nH]c(-c3ccc(-c4ccc(CNCCNC(=O)c5ccnn5C)cc4)cc3)nc12 | 98% (active)
6 | COc1cc(NC(=O)N2CCOC(CCN3CCC(c4ccccc4)CC3)(c3ccc(Cl)c(Cl)c3)C2)cc(OC)c1OC (stereo unspecified) | 73% (active)
7 | CN1CCN(Cc2ccc(-c3ccc4c(Nc5ccc(F)cc5Cl)ccnc4c3)o2)CC1 | 100% (active)
8 | CN1CCN(CCCN(Cc2ccc(-c3ccc(CNC4CCCC4)cc3)cc2)C(=O)CCC2CCCC2)CC1 | 96% (active)
9 | N#Cc1cccc(C(=O)Nc2ccc(-c3ccc(CN4CCCC4)cc3)cc2)c1 | 32% (inactive)
10 | C=CCc1cc(C2CCN(CCCCNC(=O)c3ccc(-c4ccc(C#N)cc4)cc3)CC2)c(OCC(N)=O)c2c1CCCC2 | 92% (active)
11 | CN(C)Cc1ccc(CN2CCN(CCOc3ccc(-c4ccc(Cl)cc4)cc3)CC2)o1 | 21% (inactive)
12 | COc1ccc2nccc([C@@H](O)CN3CCC(NCc4ccc5c(c4)NC(=O)CS5)CC3)c2c1 | 36% (inactive)
13 | O=C(c1ccc([N+](=O)[O-])o1)N1CCN(c2nc3c(F)cc(F)cc3s2)CC1 | 86% (active)
14 | CC1(C)C[C@@H]2C[C@@](C)(CN2C(=O)c2cc(C(C)(C)C)nn2Cc2ccccc2)C1 | 77% (active)
15 | CCCCCCCNCc1c(O)ccc2c(CNCCCCCCC)c(O)ccc12 | 99% (active)
16 | COc1cc2c(cc1OC)CN(CCCCNC(=O)c1ccc(NC(=O)c3cc(Cl)cc(Cl)c3)cc1)CC2 | 75% (active)
17 | COc1c(OC)c(OC)c2ccccc2c1CNCCCCCCNCc1c(OC)c(OC)c(OC)c2ccccc12 | 71% (active)
18 | Oc1ccccc1CN1CCC2(CCCN(Cc3ccccc3F)C2)C1 (stereo unspecified) | 83% (active)
19 | CC(C)C(=O)NC(Nc1ccc([N+](=O)[O-])cc1)C(Cl)(Cl)Cl (stereo unspecified) | 84% (active)
20 | Fc1ccc2nc(-c3ccc(-c4cccc(CN5CCN(c6ccncc6)CC5)c4)cc3)[nH]c2c1 | 101% (active)
21 | O=C(NC1CCCCN(Cc2ccc3c(c2)OCCO3)C1)c1cc(-c2ccccc2F)cs1 (stereo unspecified) | 19% (inactive)
22 | CN(C)c1cc(NC(=O)Nc2ccccc2)c2ccccc2n1 | 98% (active)
23 | CCc1c(CCNCCCCCCNCCc2ccc(OC)c(OC)c2C)ccc(OC)c1OC | 1% (inactive)
24 | CC(C)c1ccc(NC(=O)Nc2ccc(CCNCCCc3ccccc3)cc2)cc1 | 56% (active)
25 | CCOc1ccc(NC(=O)c2cccc(CN3CCCN(Cc4cccc(O)c4)CC3)c2)cc1 | 23% (inactive)
26 | CN(C)CCCOc1ccc(CN2CC[C@H](NC(=O)c3ccc(Cl)c(Cl)c3)C2)cc1Cl | 35% (inactive)

assay: human hepatoma cell viability loss – ATP luminescence, cytotoxicity control for P. falciparum antimalarial project, primary screen (AID 2303); conditions: HepG2 viability, 24-48 h, at 10 µM, stronger effect = higher value;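 also: 0% = DMSO wells and 100% = digitonin-killed cells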

Row | SMILES | inhibition
27 | O=C(Nc1ccc(-c2ccc(-c3nc4ccccc4[nH]3)cc2)cc1)Nc1ccc(Cl)c(Cl)c1 | 68% (active)
28 | O=C(Nc1cccc(Cl)c1)OC1CCCN2CCCCC12 (stereo unspecified) | 6% (inactive)
29 | CCC(C)C(COC(=O)c1cc(OC)c(OC)c(OC)c1)N(C)CCN(C)C(COC(=O)c1cc(OC)c(OC)c(OC)c1)C(C)CC (stereo unspecified) | 20% (inactive)
30 | COc1ccc(N2CCN(CCCCNCc3ccc(NC(=O)c4cc(Cl)cc(Cl)c4)cc3)CC2)c(OC)c1 | 39% (inactive)
31 | O=C(C=Cc1ccc(Cl)c(Cl)c1)NCCCCCN1CCC(CCCNC(=O)/C=C/c2ccccc2)CC1 | 50% (active)
32 | CCOc1ccc(CCCON2C(N)=NC(N)=NC2(C)C)cc1 | 65% (active)
33 | CNCc1ccc(CN(C)c2nc(N)c3cc(OC)c(OC)cc3n2)cc1 | 12% (inactive)
34 | COc1ccc2nccc([C@@H](O)CN3CCC(NCc4ccc5c(c4)NC(=O)C(C)S5)CC3)c2c1 (stereo partly specified) | 7% (inactive)
35 | N#Cc1ccc2nc(-c3cc(-c4cccc(F)c4)cnc3N)[nH]c2c1 | 46% (inactive)
36 | O=C(Nc1ccc(S(=O)(=O)N2CCCC2)cc1)c1cc(-c2cccnc2)nc2ccc(Cl)cc12 | 4% (inactive)
37 | Cn1nc2ccc3ccccc3c2nc1=N | 100% (active)
38 | CN(CCc1ccccn1)Cc1ccc(-c2ccc(-c3nc4ccccc4[nH]3)s2)cc1 | 29% (inactive)
39 | O=C(COc1ccccc1)NC1CCN(c2ccnc3cc(Cl)ccc23)C1 (stereo unspecified) | 22% (inactive)
40 | O=C(Cc1ccc(Cl)cc1)Nc1cc(Cl)ccc1Cn1cnc(N2CCNCC2)cc1=O | 9% (inactive)
41 | COc1ccccc1-c1nc2nc(N)nc(N)c2nc1-c1ccccc1OC | 27% (inactive)
42 | CCC(=O)c1ccc(-c2ccc(=O)n(CC(=O)N(CCN(CC)CC)Cc3ccc(-c4ccc(C(F)(F)F)cc4)cc3)n2)cc1 | 91% (active)
43 | CC(=O)Nc1ccc(C2NC(=O)NC(c3ccccc3)=C2c2nc3ccccc3s2)cc1 (stereo unspecified) | -3% (inactive)
44 | Cc1cccc2[nH]c(-c3ccc(-c4cccc(CNCCCNS(C)(=O)=O)c4)cc3)nc12 | 5% (inactive)
45 | Cc1cccc2[nH]c(-c3ccc(-c4ccc(CNCCNC(=O)c5ccnn5C)cc4)cc3)nc12 | 29% (inactive)
46 | COc1cc(NC(=O)N2CCOC(CCN3CCC(c4ccccc4)CC3)(c3ccc(Cl)c(Cl)c3)C2)cc(OC)c1OC (stereo unspecified) | 15% (inactive)

Row | SMILES | inhibition
47 | CN1CCN(Cc2ccc(-c3ccc4c(Nc5ccc(F)cc5Cl)ccnc4c3)o2)CC1 | 8% (inactive)
48 | CN1CCN(CCCN(Cc2ccc(-c3ccc(CNC4CCCC4)cc3)cc2)C(=O)CCC2CCCC2)CC1 | 92% (active)
49 | N#Cc1cccc(C(=O)Nc2ccc(-c3ccc(CN4CCCC4)cc3)cc2)c1 | 38% (inactive)
50 | C=CCc1cc(C2CCN(CCCCNC(=O)c3ccc(-c4ccc(C#N)cc4)cc3)CC2)c(OCC(N)=O)c2c1CCCC2 | 43% (inactive)
51 | CN(C)Cc1ccc(CN2CCN(CCOc3ccc(-c4ccc(Cl)cc4)cc3)CC2)o1 | 75% (active)
52 | COc1ccc2nccc([C@@H](O)CN3CCC(NCc4ccc5c(c4)NC(=O)CS5)CC3)c2c1 | -4% (inactive)
53 | O=C(c1ccc([N+](=O)[O-])o1)N1CCN(c2nc3c(F)cc(F)cc3s2)CC1 | -7% (inactive)
54 | CC1(C)C[C@@H]2C[C@@](C)(CN2C(=O)c2cc(C(C)(C)C)nn2Cc2ccccc2)C1 | -3% (inactive)
55 | CCCCCCCNCc1c(O)ccc2c(CNCCCCCCC)c(O)ccc12 | 29% (inactive)
56 | COc1cc2c(cc1OC)CN(CCCCNC(=O)c1ccc(NC(=O)c3cc(Cl)cc(Cl)c3)cc1)CC2 | 19% (inactive)
57 | COc1c(OC)c(OC)c2ccccc2c1CNCCCCCCNCc1c(OC)c(OC)c(OC)c2ccccc12 | 99% (active)
58 | Oc1ccccc1CN1CCC2(CCCN(Cc3ccccc3F)C2)C1 (stereo unspecified) | 13% (inactive)
59 | CC(C)C(=O)NC(Nc1ccc([N+](=O)[O-])cc1)C(Cl)(Cl)Cl (stereo unspecified) | 7% (inactive)
60 | Fc1ccc2nc(-c3ccc(-c4cccc(CN5CCN(c6ccncc6)CC5)c4)cc3)[nH]c2c1 | 66% (active)
61 | O=C(NC1CCCCN(Cc2ccc3c(c2)OCCO3)C1)c1cc(-c2ccccc2F)cs1 (stereo unspecified) | 8% (inactive)
62 | CN(C)c1cc(NC(=O)Nc2ccccc2)c2ccccc2n1 | 11% (inactive)
63 | CCc1c(CCNCCCCCCNCCc2ccc(OC)c(OC)c2C)ccc(OC)c1OC | 16% (inactive)
64 | CC(C)c1ccc(NC(=O)Nc2ccc(CCNCCCc3ccccc3)cc2)cc1 | 22% (inactive)
65 | CCOc1ccc(NC(=O)c2cccc(CN3CCCN(Cc4cccc(O)c4)CC3)c2)cc1 | 22% (inactive)
66 | CN(C)CCCOc1ccc(CN2CC[C@H](NC(=O)c3ccc(Cl)c(Cl)c3)C2)cc1Cl | 65% (active)
